Compounds without any hit were thinned out: in the full panel of roughly 83,000, 20% have a hit.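 Plates (96-well) were seeded with cells, treated with compound at one concentration, and incubated for 48 hours before percent growth was determined.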 A number with no mark means an inactive call. Calls of active or inactive are those of the source. How the source made its calls: active means growth percent below 10; inactive means the rest.
How the values were obtained:
Experiment in all cases: NCI-60 one-dose screen, 48 h (100 = growth as untreated, 0 = no growth, -100 = all killed)
HCT-15 colon = settings: 10 µM unless noted
HT29 colon = settings: 10 µM unless noted
SNB-75 CNS = settings: 10 µM unless noted
SNB-19 CNS = settings: 10 µM unless noted
U251 CNS = settings: 10 µM unless noted
PC-3 prostate = settings: 10 µM unless noted
SK-MEL-5 melanoma = settings: 10 µM unless noted
UACC-62 melanoma = settings: 10 µM unless noted
LOX IMVI melanoma = settings: 10 µM unless noted
SK-MEL-28 melanoma = settings: 10 µM unless noted
SK-MEL-2 melanoma = settings: 10 µM unless noted
EKVX NSCLC = settings: 10 µM unless noted
SN12C renal = settings: 10 µM unless noted
UO-31 renal = settings: 10 µM unless noted
TK-10 renal = settings: 10 µM unless noted
CAKI-1 renal = settings: 10 µM
A498 renal = settings: 10 µM unless noted
CCRF-CEM leukemia = settings: 10 µM unless noted
MOLT-4 leukemia = settings: 10 µM unless noted
ACHN renal = settings: 10 µM unless noted

SMILES	growth (HCT-15 colon)	growth (HT29 colon)	growth (SNB-75 CNS)	growth (SNB-19 CNS)	growth (U251 CNS)	growth (PC-3 prostate)	growth (SK-MEL-5 melanoma)	growth (UACC-62 melanoma)	growth (LOX IMVI melanoma)	growth (SK-MEL-28 melanoma)	growth (SK-MEL-2 melanoma)	growth (EKVX NSCLC)	growth (SN12C renal)	growth (UO-31 renal)	growth (TK-10 renal)	growth (CAKI-1 renal)	growth (A498 renal)	growth (CCRF-CEM leukemia)	growth (MOLT-4 leukemia)	growth (ACHN renal)
Nc1ccc(S(=O)(=O)Nc2ccnn2-c2ccccc2)cc1	100%	109%	106%	108%	94.4%	90.1%	105%	107%	93.2%	119%	115%	93.8%	99.7%	82.4%	117%	92.7%	107%	107%	98.1%	–
COc1ccccc1N1CCN(CCCOc2ccc(OCCCN3CCN(c4ccccc4OC)CC3)c(C(=O)c3cc(OC)c(OC)c(OC)c3)c2)CC1	140%	101%	120%	102%	118%	95.9%	87.6%	109%	116%	115%	97.2%	88.8%	110%	102%	123%	–	122%	–	98.1%	157%
COc1cccc(C2CC(c3cc(OC)c(OC)c(OC)c3)=NN2)c1 (stereo unspecified)	67.3%	37.1%	74.4%	77.2%	85.6%	69.1%	83.7%	82.4%	61%	101%	94%	117%	91.8%	94.9%	106%	–	82.2%	–	81.2%	94.3%
C[C@@H]1CC2C3C[C@H](F)C4=CC(=O)C=C[C@]4(C)[C@@]3(F)[C@@H](O)C[C@]2(C)[C@@]1(O)C(=O)CO (stereo partly specified)	101%	102%	132%	91.8%	105%	86.1%	90.4%	97.3%	92.1%	108%	94.2%	64.9%	51.6%	71.6%	102%	75.8%	123%	40%	76.8%	–
OCCOCC(F)(F)F	108%	105%	88.3%	117%	105%	97.8%	107%	113%	112%	98.5%	119%	97.9%	116%	94.1%	116%	–	–	-0.0215% (active)	–	108%

Source: PubChem BioAssay (NCI)
